Screening results: PubChem, National Center for Advancing Translational Sciences (NCATS)
This is a sample that favours compounds with a hit; in the whole collection about 3.7% have one here.
FMDV antiviral: foot and mouth disease virus antiviral activity. FMDV antiviral cell-based qHTS. Potency, µM (series often up to 57.9 µM), for the others: at the top dose activity change, negative = inhibition, usual class: inhibitors. actives 1.2% (n = 410,000). AID 1159524; calls by dose curve; tested in HEK293T cells; further: read-out not given here; nearly all actives have a fitted effect of over 45% in size
Sm TGR inh: S. mansoni TGR enzyme inhibition; purified TGR, DTNB reduction, TNB absorbance 405 nm; Q962Y6; AID 485364; actives 3% (n = 360,000); Potency, µM (titrated, usually from 114 µM), for the others: at the highest dose activity change, negative = inhibition, usual class: inhibitors; further: nearly all actives have a fitted effect of over 60% in size
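Kinetic colorimetric format: TGR-catalysed, NADPH-driven DTNB reduction monitored via TNB absorbance. Enzyme dispensed at 20 nM; compound exposure 15 min at room temperature before reaction start.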
TbPYK inhibitor: inhibitors of Trypanosoma brucei pyruvate kinase; TbPYK enzyme, Kinase-Glo Plus ATP luminescence, 45 min; Potency, µM (series often up to 76.8 µM), for the others: top-dose activity, negative = inhibition, hits mostly inhibitors; AID 624173; actives 0.12% (n = 410,000); Q57TT1; further: nearly all actives have a fitted effect of over 50% in size
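Luminescence from Kinase-Glo Plus, added after a 45-minute room-temperature reaction, served as the end-point read-out. The enzyme and substrate were preincubated with compound before ADP (130 uM final) initiated turnover. Concentration-effect curves came from normalized qHTS data.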
RE007 growth inh: less growth of the S. pombe RE007 Vpr strain | Potency, µM (doses to about 92.2 µM), for inactives: at the top dose activity change, negative = less growth, hits mostly inhibitors | S. pombe RE007 Vpr strain, BacTiter-Glo ATP luminescence, 24 h | actives 0.21% (n = 360,000); active means well fitted falling curve with a large enough effect; inconclusive means small, poorly fitted or top-dose-only effect; inactive means no such curve, though single readings can be large or run the other way; further: nearly all actives have a fitted effect of over 50% in size
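Fission yeast RE007 carrying one integrated HIV-1 vpr copy, seeded at OD 0.01 in PMG+AL medium with 23 nL pinned compound. Grown 24 h at 30 degrees; viability read by BacTiter-Glo luminescence after 5 min.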
An asterisk follows results filed as active; [ ] = another dose, or the depositor's remark. Unless noted, the call rests on the fitted dose curve; in most records, active means well fitted curve in the direction sought with a large enough effect; inconclusive means small, poorly fitted or top-dose-only effect, or another doubt; inactive means no such curve, though single readings can be large; an effect the other way counts as inactive or inconclusive. On the % scale 0 is the no-effect control and ±100 the full control effect; potency means the concentration at half of the fitted maximal effect.

`Cc1c(C(=O)NCCc2ccc(Cl)cc2)sc2nc3n(c(=O)c12)CCC3` gave FMDV antiviral 12%, Sm TGR inh -16%, TbPYK inhibitor -1% and RE007 growth inh 0%.
Screening COc1ccc(S(=O)(=O)Cc2ccc(C(=O)NCc3ccccc3)o2)cc1 returned FMDV antiviral inconclusive, Sm TGR inh -26%, TbPYK inhibitor 0% and RE007 growth inh -9%.
CCOC(=O)c1ccc(N2C(=O)CC(SCC(N)C(=O)OCC)C2=O)cc1 (centres undefined) was read as FMDV antiviral 20%, Sm TGR inh 14µM*, TbPYK inhibitor -4% and RE007 growth inh -18%.
For OCCN1CCN(Cc2ccc3c(c2)CN(Cc2cnc(-c4ccccc4)s2)CCO3)CC1 the results were FMDV antiviral -11%.
For Cc1oc(-c2ccc3c(c2)OCCO3)cc1C(=O)NCC(=O)O the results were FMDV antiviral 28µM*, Sm TGR inh -5%, TbPYK inhibitor -20% and RE007 growth inh 0%.
For O=C(Nc1nc2ccc(F)cc2s1)c1ccccn1 the results were FMDV antiviral 11µM*, Sm TGR inh -7%, TbPYK inhibitor inconclusive and RE007 growth inh 14µM*.
Screening Cc1ccc(NC2=C(Cl)C(=O)OC2OC(=O)c2ccco2)cc1 (centres undefined) returned Sm TGR inh 14µM*, TbPYK inhibitor 6% and RE007 growth inh 6%.
COCCNC(=S)Nc1ccc([N+](=O)[O-])cc1C was read as FMDV antiviral 30%, Sm TGR inh inconclusive, TbPYK inhibitor -6% and RE007 growth inh -6%.
For CCC(C)NC(=O)Cn1ncc2c([nH]c3ccc(C)cc32)c1=O (centres undefined) the results were FMDV antiviral -5%, Sm TGR inh 7% and TbPYK inhibitor -4%.
Screening O=c1cc(CN2CCc3ccccc32)nc2sccn12 returned FMDV antiviral 5%, Sm TGR inh inconclusive, TbPYK inhibitor -6% and RE007 growth inh 1%.
For CCOC(=O)c1oc2ccccc2c1NC(=O)CCl the results were FMDV antiviral inconclusive, Sm TGR inh 5.6µM*, TbPYK inhibitor -1% and RE007 growth inh -11%.
Screening COc1cccc(CCc2nnc(CCC(=O)N3CCN(Cc4ccccn4)CC3)o2)c1 returned FMDV antiviral 0%, Sm TGR inh 11µM*, TbPYK inhibitor 10% and RE007 growth inh 6%.
CS/C(=C/[N+](=O)[O-])Nc1cccc2c1C(C)CC2(C)C (centres undefined) was read as FMDV antiviral 0%, Sm TGR inh 13µM*, TbPYK inhibitor 3% and RE007 growth inh 12%.
Screening COc1ccc2c3c1OC1C(O)C=CC4[C@@H](C2)NCC[C@]314 (some centres undefined) returned TbPYK inhibitor -4%[157 µM].
`Cc1ccc(-n2c(CSc3nc(C)cc(C)n3)n[nH]c2=S)cc1` gave FMDV antiviral -10%, Sm TGR inh -1%, TbPYK inhibitor 7.1µM* and RE007 growth inh 0%.
For CCOC(=O)c1ccc(S(=O)(=O)N2CCN(Cc3cc4c(cc3O)OCO4)CC2)cc1 the results were FMDV antiviral -9%, Sm TGR inh 0.35µM*, TbPYK inhibitor 4% and RE007 growth inh -5%.
`CCSC(=O)CCCCCCCCCCCO` gave FMDV antiviral -8%, Sm TGR inh -4%, TbPYK inhibitor -1% and RE007 growth inh 3.2µM*.
Screening Cc1ccc(NC(=O)Cn2cc3c(n2)CCCC3)cc1Cl returned FMDV antiviral 4%, Sm TGR inh 1% and TbPYK inhibitor -1%.
Screening COC/C=C/C1=CC2=CC(=O)C(C)(OC(=O)c3cnc4ccccc4n3)C(=O)C2=CN1CC1CC1 (centres undefined) returned FMDV antiviral -18%, TbPYK inhibitor -8% and RE007 growth inh -11%.
COc1ccc(-c2cc(C(F)(F)F)nc(S(=O)(=O)CCCC(=O)Nc3cccc(O)c3)n2)cc1OC was read as FMDV antiviral 20µM*, Sm TGR inh 35µM*, TbPYK inhibitor -6% and RE007 growth inh -11%.
